According to PubChem BioAssay (Tox21):
Values joined by “and” are separate entries in the source; they are usually repeats but may differ in a detail not shown here. Equal values may be shown once. Records with an inconclusive call do not appear. Entries that show only a call come without a potency. Active and inactive are the calls of the source. The call rests on the fitted dose curve; in most records, active means well fitted cell-killing curve with a large enough effect in the repeat runs; inconclusive means weak or mixed curves, or effect the other way; inactive means flat fitted curve, though single readings scatter.

test: qHTS assay to identify small molecule antagonists of the androgen receptor (AR) signaling pathway using the MDA cell line - cell viability counter screen (AID 743041; further: nearly all actives have a fitted effect of over 45% in size); conditions: MDA-kb2 viability, CellTiter-Fluor, 16 h, cells co-treated with R1881 androgen agonist; series mostly up to 70.3 µM
Excerpt: National Center for Advancing Translational Sciences [NCATS]
NIH Chemical Genomics Center [NCGC]
U.S. Environmental Protection Agency [EPA]
National Institutes of Environmental Health Sciences [NIEHS]
National Toxicology Program [NTP]
U.S. Food and Drug Administration [FDA]
Androgen receptor (AR), a nuclear hormone receptor, plays a critical role in AR-dependent prostate cancer and other androgen related diseases. Endocrine disrupting chemicals (EDCs) and their interactions with steroid hormone receptors like AR may cause disruption of normal endocrine function as well as interfere with metabolic homeostasis, reproduction, developmental and behavioral functions. To identify the compounds that inhibit AR signaling, MDA-kb2 AR-luc cell line (from ATCC, deposited by Wilson et al.) was used to screen the Tox21 10K compound library. MDA-kb2 AR-luc cell line is human breast carcinoma cell line that was stably transfected with a luciferase reporter gene under control of the MMTV promoter containing response elements for both androgen receptor (AR) and glucocorticoid receptor (GR). The cytotoxicity of the Tox21 compound library against the MDA-kb2 AR-luc cell line was tested in parallel by measuring the cell viability using CellTiter-Fluor assay (Promega, Madison, WI) in the same wells.
Tox21 Assay Protocol Summary:
MDA-kb2 AR-luc cells were dispensed at 3,000 cells/4 uL/well of culture medium into white wall/solid-bottom 1536-well plates using a Multidrop Combi (ThermoFisher Scientific, Waltham, MA) dispenser. After the assay plates were incubated at a 37C and 0% CO2 for 5 hr, 23 nL of compounds dissolved in DMSO, positive controls or DMSO only was transferred to the assay plate by a Pintool station (Kalypsys, San Diego, CA), followed by addition of 1 uL of agonist (R1881) in culture medium using a Bioraptr Flying Reagent Dispenser (FRD) workstation (Beckman Coulter, Indianapolis, IN, USA). The plates were incubated at a 37C and 0% CO2 for 16 h. After 15.5 h incubation, 1uL of CellTiter-Fluor reagent (Promega) was added using a Bioraptr FRD to each plate for measuring cytotoxicity. The fluorescence intensity was quantified on a ViewLux plate reader (PerkinElmer, Shelton, CT) following 30 min incubation at 37C and 0% CO2.
Potency means the concentration at half of the fitted maximal effect.

SMILES	Potency	viability change, negative = cytotoxic
S=C([S-])NCCNC(=S)[S-].[Mn+2]	inactive	–
CCOc1ccc(O)cc1	inactive	–
Cc1ccc(N=Nc2c(O)c(C(=O)O)cc3ccccc23)c(S(=O)(=O)O)c1	inactive	–
CC(CC=O)c1ccccc1 (stereo not given)	inactive	–
CCCCCCCCCCCc1ccccc1	inactive	–
CCCCCCCCCc1ccc(OCCOCCO)cc1	11.1 µM (active) and 5.11 µM (active)	–
C[N+]1(C)CCC(OC(=O)C(O)(c2ccccc2)C2CCCC2)C1 (stereo not given)	inactive	–
COc1cc(Cl)c(OC)cc1N	inactive	–
O=[N+]([O-])c1ccc2[nH]ncc2c1	inactive	–
CN(Cc1ccc(C(C)(C)C)cc1)Cc1cccc2ccccc12	inactive	–
O=C(O)C(S)C(S)C(=O)O (stereo not given)	inactive	–
C=CC1CC2C=CC1C2 (stereo not given)	inactive	–
C=CCOc1ccccc1OCC(O)CNC(C)C (stereo not given)	inactive	–
Cc1cccc(Nc2ccccc2)c1	inactive	–
CCCCCCCCCCCCN1CCCCCC1=O	inactive	–
CCOc1ccc(N=Nc2ccc(/C=C/c3ccc(N=Nc4ccc(OCC)cc4)cc3S(=O)(=O)O)c(S(=O)(=O)O)c2)cc1	53.6 µM (active)	–
CCOC(=O)C1=C[C@]2(CC)CCCN3CCc4c(n1c1ccccc41)[C@@H]32	inactive	–
COc1ccc(C)cc1[N+](=O)[O-]	inactive	–
COc1ccc(C(=O)c2ccc(OC)cc2O)c(O)c1	inactive	–
CCCCCCCCCOS(=O)(=O)O	inactive	–

SMILES	Potency	viability change, negative = cytotoxic
CCCCC(CC)COC(=O)COc1ccc(Cl)cc1Cl (stereo not given)	inactive	–
CCC(C)c1cc(C(C)(C)C)c(O)c(C(C)(C)C)c1 (stereo not given)	inactive	–
CN(C)CCN(Cc1ccc(Cl)cc1)c1ccccn1	inactive	–
Brc1c2ccccc2c(Br)c2ccccc12	–	2.16% [at 8.47 µM] (inactive)
O=[N+]([O-])c1ccc(NCCO)c(OCCO)c1	54.5 µM (active)	–
O=C(O)c1ccco1	inactive	–
COc1cc2nc(N3CCN(C(=O)C4COc5ccccc5O4)CC3)nc(N)c2cc1OC (stereo not given)	inactive	–
CC(=O)c1ccc2c(c1)N(CCCN1CCC(CCO)CC1)c1ccccc1S2	inactive	–
O=C(O)c1ccc(S(=O)(=O)O)cc1C(=O)O	inactive	–
C[C@H]1C[C@H]2[C@@H]3CCC4=CC(=O)C=C[C@]4(C)[C@@]3(Cl)[C@@H](O)C[C@]2(C)[C@@]1(O)C(=O)CO	inactive	–
O=C(O)CC(=O)C(=O)O	inactive	–
Cc1cccc(C)c1NC(=O)CN(CC(=O)O)CC(=O)O	inactive	–
COc1cc2nc(N(C)CCCNC(=O)C3CCCO3)nc(N)c2cc1OC (stereo not given)	inactive	–
C#C[C@]1(O)CC[C@H]2[C@@H]3CCc4cc(OC5CCCC5)ccc4[C@H]3CC[C@@]21C	inactive	–
CCn1cc(C(=O)O)c(=O)c2cnc(N3CCNCC3)nc21	inactive	–
COC(=O)C1=C(C)NC(COC(N)=O)=C(C(=O)OC(C)C)C1c1cccc(Cl)c1Cl (stereo not given)	inactive	–
CC(C)C[C@H]1C(=O)N2CCC[C@H]2[C@]2(O)O[C@](NC(=O)[C@@H]3C=C4c5cccc6[nH]c(Br)c(c56)C[C@H]4N(C)C3)(C(C)C)C(=O)N12	inactive	–
COc1ccc(S(=O)(=O)N2C(=O)[C@@](c3ccccc3OC)(N3C[C@H](O)C[C@H]3C(=O)N(C)C)c3cc(Cl)ccc32)c(OC)c1	inactive	–
O=C(OCCc1ccccc1)c1ccccc1	inactive	–
CCCCc1ncc(/C=C(\Cc2cccs2)C(=O)O)n1Cc1ccc(C(=O)O)cc1	inactive	–
